A selection: hits, their analogues and other compounds. The true share with any hit is near 3%.
SENP8 block-1 – SENP8 (human) protease inhibition. recombinant SENP8, Nedd8 substrate fluorescence. inhibition, % at 20 µM. 0.64% of 360,000 active; in the data active = inhibition mostly above about 40%, no sharp cut-off; inactive = mostly below about 27%
Target sequence (Q96LD8 whole entry, looked up): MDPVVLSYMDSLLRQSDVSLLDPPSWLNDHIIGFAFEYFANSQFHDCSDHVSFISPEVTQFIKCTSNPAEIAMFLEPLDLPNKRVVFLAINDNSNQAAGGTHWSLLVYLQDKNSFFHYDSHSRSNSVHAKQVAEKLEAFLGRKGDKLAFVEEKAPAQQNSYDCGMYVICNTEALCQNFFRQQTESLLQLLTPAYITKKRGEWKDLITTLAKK
SENP6 inh – blocks the human protease SENP6; AID 2599; Q9GZR1; Recombinant SENP6 catalytic domain, aminoluciferin luminescence; 1.8% of 330,000 active; inhibition, % at 10 µM;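 active = inhibition above about 50% at the single tested dose, limit read from the data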;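 note: plate controls were DMSO wells with enzyme for no effect and DMSO wells lacking enzyme for full effect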
SENP7 inh – SENP7 protease inhibition | Q9BQF6 | recombinant SENP7, Z-RLRGG-aminoluciferin luminescence, 40 min | inhibition, % at 5 µM | 1.5% of 330,000 active;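 active = inhibition above about 50% at the single test dose, limit read from the data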;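 note: plate controls were DMSO with enzyme for no effect and no enzyme buffer wells for full effect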
Target sequence (Q9BQF6 706-1050 limits assumed): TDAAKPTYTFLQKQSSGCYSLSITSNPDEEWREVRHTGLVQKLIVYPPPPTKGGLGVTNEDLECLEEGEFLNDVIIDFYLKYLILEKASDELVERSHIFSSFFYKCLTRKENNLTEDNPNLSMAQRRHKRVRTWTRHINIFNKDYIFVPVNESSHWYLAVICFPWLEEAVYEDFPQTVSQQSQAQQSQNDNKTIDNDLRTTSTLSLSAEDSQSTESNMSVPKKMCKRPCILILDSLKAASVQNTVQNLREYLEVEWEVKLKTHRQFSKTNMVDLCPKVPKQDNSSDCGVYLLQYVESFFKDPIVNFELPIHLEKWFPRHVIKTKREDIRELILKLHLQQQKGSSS
C8 TRAIL sens – sensitizes caspase-8 expressing cells to TRAIL; NB7+C8 cells + TRAIL, ATPlite viability luminescence; inhibition (viability loss, TRAIL sensitization), % at 10 µM; 1% of 360,000 active; AID 624354;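 active = compounds causing at least 50% loss of cell viability in the single-dose screen, relative to plate controls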
PPC-1+TRAIL kill – compounds killing PPC-1 cancer cells with TRAIL present (potentiator screen, no TRAIL-free arm); PPC-1 cells + TRAIL, ATPLite viability luminescence; 0.41% of 220,000 active; AID 1443; cell killing (% activity), % at 4 µM or 5 µM;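 active = cell killing above 50% in the first pass at 4 µM, then a duplicate retest at 5 µM averaging 50% or more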;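 note: plate controls were cells with TRAIL plus DMSO for no effect and medium-only wells lacking cells for full effect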
SENP8 block-2 – SENP8 protease inhibition; purified SENP8, Z-RLRGG-aminoluciferin cleavage, luminescence; inhibition, % at 10 µM; 1.2% of 330,000 active; AID 2540; in the data active = inhibition above about 50%
* marks the source's active call; other numbers are inactive results; i = inactive; · = no result given.

SMILES	SENP8 block-1	SENP6 inh	SENP7 inh	C8 TRAIL sens	PPC-1+TRAIL kill	SENP8 block-2
COc1ccc(/C(C)=N/OCC(=O)Nc2nc3ccccc3s2)cc1	5.8	-1.7	16.2	17.0	10.4	19.2
COC(=O)NN=C1CCC(c2ccccc2)CC1 (stereo unspecified)	4.5	-14.7	4.1	0.4	·	0.4
COc1ccc(C(=O)Nc2ccc(C3(C#N)CCCC3)cc2)cc1	4.0	-19.7	-7.1	29.7	9.2	-12.0
CC1Cc2ccccc2N1S(=O)(=O)c1cnc(Cl)c(Br)c1 (stereo unspecified)	28.1	-2.9	-2.8	-9.1	38.2	2.8
CSc1ccc(CNC(=O)Cc2ccc(NC(=O)C3=C(C)OCCS3)cc2)cc1	11.2	-15.0	-0.9	58.8*	·	-10.8
O=C(C#Cc1cccc([N+](=O)[O-])c1)c1ccccc1	24.8	-38.0	3.6	82.7*	8.9	5.8
COCCN=c1scc(-c2ccco2)n1/N=C/c1ccc(O)c(O)c1O	35.9	-36.6	-1.9	16.6	20.2	-2.8
COc1ccc(-n2ncc3c2CC(C)(C)CC3NC(=O)c2cnc(C)cn2)cc1 (stereo unspecified)	12.6	2.8	-1.5	-1.6	·	-1.4
CC(C)NC(=O)c1ccc2sc([C@@H]3O[C@H](CO)[C@H](O)[C@H](O)[C@H]3O)nc2c1	13.6	·	·	-10.2	·	·
Cc1cc(NC(=O)c2ccc3nccnc3c2)ccc1Br	-7.9	32.2	35.2	23.7	·	26.0
NS(=O)(=O)c1ccc(N/C=C\C(=O)c2ccc(F)cc2)cc1	-432.1	42.5	70.0*	-2.4	22.8	63.9*
CCCn1c(C)cc(C(=O)COC(=O)c2cc(=O)[nH]c3ccccc23)c1C	-233.0	·	·	57.5*	·	·
O=C(O)C1OC1(c1ccccc1Cl)c1ccccc1Cl (stereo unspecified)	19.4	·	·	-17.9	·	·
C/C=C(\C)C(=O)OC1[C@H](OC(C)=O)C2(CO)C(CC1(C)C)C1=CCC3C4(C)CCC(O[C@@H]5O[C@H](C(=O)O)[C@@H](O[C@@H]6O[C@H](CO)[C@@H](O)[C@H](O)[C@H]6O)[C@H](O)[C@H]5O[C@H]5O[C@H](CO)[C@@H](O)[C@H](O)[C@H]5O)[C@](C)(CO)C4CCC3(C)[C@]1(C)C[C@H]2O (stereo partly specified)	17.1	·	·	89.0*	·	·
Cc1cc(C)cc(C(=O)O/N=C(\N)c2ccc(Br)cc2)c1	7.7	-3.6	0.1	90.0*	-0.1	-5.3
O=[N+]([O-])c1cccc(-c2cnc3ccccc3n2)c1	22.1	31.6	31.6	-10.8	5.8	13.5
Cc1ccsc1C(=O)Nc1ccc(F)c([N+](=O)[O-])c1	8.7	76.9*	71.3*	13.9	23.2	53.3*
COc1ccc(Cc2nnc(N/N=C/c3ccc(O)cc3O)[nH]c2=O)cc1OC	12.6	-13.4	-5.4	50.9*	5.2	-12.1
O=[N+]([O-])c1ccccc1-c1cc(-c2ccccc2O)n[nH]1	10.3	60.6*	13.6	10.2	38.9	36.0
N#Cc1c(-n2ccnc2)cccc1-n1ccnc1	24.9	3.4	2.7	-7.1	12.8	5.5
CCOC(=O)Nc1ccc2c(c1)OCO2	6.4	-32.2	-6.4	-28.9	13.1	-10.8
O=C(Nc1ccnc(-c2ccncc2)n1)c1ccccc1Cl	3.9	-3.8	-1.6	-2.0	13.7	1.7
COC(=O)c1ccc(C(=O)OC)c(NC2=NS(=O)(=O)c3ccccc32)c1	-126.3	-19.2	-9.3	10.8	-8.2	-3.7
O=C(Nc1nc2ccccc2n1CCN1CCCCC1)C1CCCCC1	17.5	3.7	-1.0	54.7*	5.8	4.2
Brc1ccc(-c2nnc(-c3ccco3)o2)cc1	-207.5	80.8*	60.2*	20.5	12.4	66.2*
SMILES	SENP8 block-1	SENP6 inh	SENP7 inh	C8 TRAIL sens	PPC-1+TRAIL kill	SENP8 block-2
CC(C)c1ccc(NC(=O)Nc2nc(C(N)c3ccccc3)cs2)cc1 (stereo unspecified)	2.9	·	·	26.6	·	·
CCCc1cc(C(=O)N/N=C/c2ccc(CC)s2)c2ccccc2n1	9.5	2.0	5.2	51.3*	11.8	-3.2
Cc1ccc(NC(=O)CSc2nn(-c3ccccc3)c(=S)s2)cc1S(=O)(=O)N(C)C	-2.3	-6.8	-10.9	66.0*	-12.3	-5.1
COc1ccc(C(c2nnnn2CCc2ccccc2)N2CCN(C3CCCC3)CC2)cc1 (stereo unspecified)	20.9	-6.4	0.5	9.5	13.3	1.7
CC(=O)c1cccc(Nc2nc(-c3ccccc3)nc3ccccc23)c1	i	-4.6	-0.4	10.2	·	0.2
COc1ccc2cc1Oc1ccc(cc1)C[C@H]1c3c(cc(OC)c4c3Oc3c(ccc5c3[C@H](C2)N(C)CC5)O4)CCN1C	13.0	-21.5	2.9	87.7*	·	-5.6
CC(C)c1ccc2[nH]c(O)c(N=NC(=O)c3cccc(S(=O)(=O)Nc4cccc(Cl)c4)c3)c2c1	16.1	-25.9	0.1	50.0*	6.3	-3.6
COc1ccccc1C(=O)N/N=C/C(C)=C/c1ccccc1	16.6	3.6	1.4	12.7	·	-4.1
Cc1cccc(NC2=C/C(=N/S(=O)(=O)c3cccs3)c3ccccc3C2=O)c1	103.0*	·	·	95.4*	51.2*	·
CCc1ccc(/C=C\C(=O)N2CCc3ccccc3C2)cc1	26.8	60.6*	45.4	7.5	7.2	47.1
CN(C(=O)c1ccc(NC(=O)Cc2ccc([N+](=O)[O-])cc2)cc1)C1CCCC1	12.9	-18.1	-13.8	-2.9	·	-13.8
FC(F)(F)c1nnc(-c2ccccc2)nc1Sc1ccc(Cl)cc1	10.3	-3.0	-4.5	48.2*	21.9	-9.0
Cn1cccc1/C=C1\SC(=S)N(Nc2ccccc2)C1=O	42.7*	18.1	14.9	-28.2	20.4	4.7
CCOC(=O)C1=NN(c2ccccc2)C(=O)/C1=C\c1ccc(N(C)C)cc1	5.3	-7.4	-2.9	-3.3	11.8	-10.3
C[C@@H]1CN([C@H](C)CO)S(=O)(=O)c2ccc(C#Cc3ccccc3F)cc2O[C@H]1CN(C)C(=O)c1ccc2c(c1)OCO2	-88.5	·	·	23.4	·	·
CCC(=O)OCC(=O)c1c(N)n(Cc2ccccc2)c(=O)n(C)c1=O	-24.8	10.3	0.7	0.8	10.8	-1.5
CC1=NC(=O)C(N=Nc2ccccc2)N1c1ccccc1 (stereo unspecified)	46.2*	-10.1	3.7	13.5	18.2	-5.6
O=[N+]([O-])c1cccc(N/N=C/c2cccc(O)c2O)c1	58.2*	-22.0	-17.4	35.6	21.9	2.0
CN(C)Cc1cc(O)c(CN(C)C)cc1O	55.1*	31.9	-1.6	-16.7	-9.0	7.5
COc1cccc(CNC(=O)Cn2c(=O)n(CCC(=O)N3CCCCC3)c(=O)c3sccc32)c1	9.4	-1.5	-4.8	-20.3	·	-2.0
O=C(Nc1ccc(OCC(F)(F)C(F)F)c(C(F)(F)F)c1)c1ccc(Cl)cc1	28.6	-13.6	-1.7	76.8*	·	-1.9

Assay outcomes (PubChem)
